Source: paper PMC4336329 (PLoS ONE, 2015)
In all, about 310,000 compounds went through this assay and about 14,000 (4.5%) showed an effect of 50% or more. The effect is printed as a negative number. The full list was thinned out, with strong results kept by preference.

Each molecule was assayed against human ether-à-go-go-related gene (hERG) potassium channel (human, UniProt Q12809) (assay: primary screen, population patch clamp on CHO cells stably expressing hERG; higher = less effect of the substance).
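Also: peak tail current of the secondary pulse compared with the same well before compound.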

Sequence of human ether-à-go-go-related gene (hERG) potassium channel (Q12809 whole entry, looked up): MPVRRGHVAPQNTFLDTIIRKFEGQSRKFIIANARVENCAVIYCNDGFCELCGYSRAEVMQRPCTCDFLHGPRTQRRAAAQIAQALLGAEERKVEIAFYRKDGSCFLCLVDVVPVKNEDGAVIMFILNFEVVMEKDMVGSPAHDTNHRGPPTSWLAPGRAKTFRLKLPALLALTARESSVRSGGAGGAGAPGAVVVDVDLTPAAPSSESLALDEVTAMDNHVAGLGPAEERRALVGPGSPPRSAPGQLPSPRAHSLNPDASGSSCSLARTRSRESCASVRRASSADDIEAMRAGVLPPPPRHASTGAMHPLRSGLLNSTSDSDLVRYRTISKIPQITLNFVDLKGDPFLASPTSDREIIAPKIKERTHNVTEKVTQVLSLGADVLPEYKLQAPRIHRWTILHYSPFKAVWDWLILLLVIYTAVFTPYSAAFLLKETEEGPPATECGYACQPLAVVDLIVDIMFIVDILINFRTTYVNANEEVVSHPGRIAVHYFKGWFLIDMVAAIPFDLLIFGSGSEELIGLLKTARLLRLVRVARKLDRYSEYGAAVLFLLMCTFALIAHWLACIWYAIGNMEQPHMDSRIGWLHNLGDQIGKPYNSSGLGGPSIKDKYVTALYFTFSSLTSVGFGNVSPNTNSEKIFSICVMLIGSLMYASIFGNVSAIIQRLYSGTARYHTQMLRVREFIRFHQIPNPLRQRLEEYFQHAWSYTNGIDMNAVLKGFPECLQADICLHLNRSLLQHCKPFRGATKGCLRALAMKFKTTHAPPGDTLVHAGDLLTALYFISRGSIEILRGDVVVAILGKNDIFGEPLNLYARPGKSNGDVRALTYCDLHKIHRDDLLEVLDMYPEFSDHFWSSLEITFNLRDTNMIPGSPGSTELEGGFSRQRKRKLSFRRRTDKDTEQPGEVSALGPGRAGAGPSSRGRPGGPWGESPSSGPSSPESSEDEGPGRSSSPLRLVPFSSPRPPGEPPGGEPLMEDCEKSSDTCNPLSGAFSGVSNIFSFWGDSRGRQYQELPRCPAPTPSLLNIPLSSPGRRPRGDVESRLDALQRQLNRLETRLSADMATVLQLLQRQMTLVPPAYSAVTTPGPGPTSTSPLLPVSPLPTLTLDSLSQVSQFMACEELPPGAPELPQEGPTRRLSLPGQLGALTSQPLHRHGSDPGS

SMILES | hERG current change (%, negative = inhibition) at 10uM
CCOC(=O)C1=C(C)Nc2ccccc2N/C1=N\S(=O)(=O)c1ccc(Cl)cc1 | -7.32%
CC(=O)N1CCN(C(=S)NCCc2ccccc2)CC1 | -4.66%
O=C(/C=C/c1ccco1)NCC1COc2ccccc2O1 (stereo not drawn) | -0.808%
CC1N(C)c2cc(NC(=O)c3ccco3)ccc2C1(C)C (stereo not drawn) | -13.9%
COc1ccc(CCNC(=O)CCS(=O)(=O)c2ccc3c(c2)NC(=O)CO3)cc1OC | 14.5%
CNS(=O)(=O)Cc1ccc2[nH]cc(CCN(C)C)c2c1 | 10.6%
COc1ccc(/C=C/C(=O)NCCCn2ccnc2)cc1 | -30.9%
COc1ccc(-n2c(C)c(C)c3c(NCCCO)ncnc32)cc1 | -14.3%
COc1ccccc1NC(=O)c1sc2nc(N3CCOCC3)c3c(c2c1N)CCCC3 | 15.2%
O=C(CSc1ncccn1)NCc1ccc(Cl)cc1 | 4.02%
O=C(Cc1ccccc1)Nc1ccc(SC(F)F)cc1 | -29.7%
O=S(=O)(c1ccc(Cl)cc1)N1CCCN(c2ccc(C(F)(F)F)cn2)CC1 | -23.3%
COc1ccc(C(=O)OCC(=O)NC2CC2)cc1S(=O)(=O)N(C)Cc1ccccc1 | -53.8%
CCOc1ccc(/C=N/NC(=O)c2c(C)n(C)c3ccc(OC)cc23)cc1 | -5.78%
Fc1cccc(Cc2noc(CN3CCN(C4CCc5ccccc5C4)CC3)n2)c1 (stereo not drawn) | -78.6%
CCCCNC(=O)C1CCN(c2nc(C)cc(C)n2)CC1 | 17%
O=C(O)c1cncc(Br)c1 | 27.3%
C=CCn1c(CSc2nc3ccccc3s2)nnc1SCC(=O)NCc1ccccc1 | -43.9%
CN(CC1CCOCC1)C(=O)c1ccc2nc(Cc3cccc(Cl)c3)oc2c1 | -69.7%
Cc1ccc(C(C(=O)NC2CCCC2)N(Cc2ccc3c(c2)OCO3)C(=O)c2snc(C(N)=O)c2N)cc1 (stereo not drawn) | 10.7%
CCOC(=O)N1CCN(c2ccc(F)cc2[N+](=O)[O-])CC1 | -10.5%
CC1(C)CC(=O)C2=C(C1)N(c1ccccc1C#N)C(N)=C(C#N)C2c1cccs1 (stereo not drawn) | -13%
CCn1c2c(c3cc(Cl)ccc31)CCCC2=O | 3.71%
O=C(COC(=O)COc1ccccc1[N+](=O)[O-])Nc1cccc(Br)c1 | 9.05%
Cc1cccc(OCC(=O)Nc2nnc(-c3ccco3)s2)c1 | -1.94%
CC1CC(C)CN(CC(O)COCc2ccccc2)C1.Cl (stereo not drawn) | -7.79%
COc1cc2ncnc(NCc3ccc(C)cc3)c2cc1OC | -0.937%

SMILES | hERG current change (%, negative = inhibition) at 10uM
CCCCNC(=O)CCSc1ccc(C)cc1 | -2.9%
CC(C)Oc1ccc(C(=O)CCN2CCCCC2)cc1 | -20.9%
Cc1ccc(OCC(=O)N2CCN(Cc3ccc([N+](=O)[O-])cc3)CC2)cc1.O=C(O)C(=O)O | -81.2%
COc1ccc(C)cc1S(=O)(=O)N(C)CC(=O)N1CCCC1 | 13.2%
Br.O=C(CSc1nc2ccccc2c(=O)n1-c1ccccc1)c1cccc([N+](=O)[O-])c1 | -7.38%
Cc1ccc(Nc2nnc(-c3ccc4c(c3)OCO4)o2)c(C)c1 | 19.8%
COc1ccc([C@H]2[C@@H](C#N)[C@H](C#N)N3CCCN23)cc1 | 14.2%
Cn1c(CN2CCCCC2)nc2cc(NC(=O)c3cccc(Br)c3)ccc21 | -63.3%
CCS(=O)(=O)Nc1ccc(C2=NN(C(=O)c3ccco3)C(c3ccc(C)cc3)C2)cc1 (stereo not drawn) | -21%
Cc1sc2ncnc(NCC(O)c3ccc([N+](=O)[O-])cc3)c2c1C (stereo not drawn) | -71.6%
COc1ccc2[nH]c(C)c(CCNC(=S)Nc3ccccc3OC)c2c1 | 8.79%
Cn1ccnc1SCc1ccc([N+](=O)[O-])cc1 | -2.75%
Cc1ccc(C)c(CN2CCC(CNC(=O)CCc3nnc4ccc(N5CCCCC5)nn34)CC2)c1 | -30.3%
CCSc1nnc(Cn2c(=O)sc3ccccc32)n1-c1ccccc1C | -2.71%
O=C1Nc2ccc(S(=O)(=O)N3CCCC3)c3cccc1c23 | -7.57%
COc1ccc(C2C3=C(CC(C)(C)CC3=O)Oc3ncn(Cc4ccco4)c(=N)c32)cc1 (stereo not drawn) | -68.3%
COc1ccc(N(CC(=O)NCc2ccccc2)S(=O)(=O)c2c(C)n[nH]c2C)cc1 | -35.6%
COC(=O)CN1C(=S)N(c2ccc(OC)cc2)C(=O)/C1=C/c1cccs1 | 34%
CCN(CC)CCN(C(=O)c1ccc2ncsc2c1)c1nc2cc3c(cc2s1)OCO3.Cl | -61.8%
Cc1ccccc1NC(=S)N(Cc1cccs1)C1CCCC1 | 5.42%
COc1ccc(CCNCc2cc3ccc(C)cc3[nH]c2=O)cc1OC | -73.6%
O=C(Cc1c(Cl)cccc1Cl)OCC(=O)N1CCN(C(=O)c2ccco2)CC1 | -14.9%
Cc1cc(C)n2cc(CSc3nnnn3-c3ccccc3C)nc2n1 | -58.3%
Cc1nnc(SC(C)C(=O)Nc2ncc(Cl)cc2Cl)n1Cc1ccccc1 (stereo not drawn) | -67.8%
CCC(c1nnnn1Cc1ccc(F)cc1)N(CCCO)Cc1cc2cc3c(cc2[nH]c1=O)OCO3 (stereo not drawn) | -17.5%
Cc1ccc(-c2csc(N3CCN(c4cc5c(cc4Cl)nc(-c4ccncc4)n5CCOCCO)CC3)n2)cc1 | 4.81%
O=C(CN1CCc2ccccc2C1)Nc1ccc(Br)cc1 | -34.2%
